Drawing on PubChem BioAssay AID449762 (Southern Research Specialized Biocontainment Screening …, 2010), this text covers inhibition for 93 compounds.

The campaign covered roughly 330,000 compounds. About 1,900 (0.58%) were called active. Roughly 4% stayed inconclusive and do not appear here. Only a sample is shown. Entries with a potency or affinity are not part of this list. Values without a mark were called inactive. Cut-off read from the data, not from the text of the source: inconclusive = inhibition above about 70% without an active follow-up result; inactive = below that.

The assay is described as follows: M. tuberculosis growth inhibition, HTS (AID 449762).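 Note: bacterial growth assessed after seven days of incubation.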 Particulars: M. tuberculosis H37Rv growth inhibition, 7H9 media; at 25 µM; stronger effect = higher value.
Turning to `COc1ccccc1N1CCN(c2nnc(-c3ccc(F)cc3)c3ccccc23)CC1`, the inhibition (in general, the relative decrease from the control value, in per cent) was -0.63%.
Next, `COc1cc(C(=O)N/C(=C\c2cn(S(=O)(=O)N(C)C)c3ccccc23)C(=O)N2CCCC2)cc(OC)c1OC`: 7.41%; `COc1cc(/C=N/n2cc(-c3ccccc3)[nH]c2=S)cc(OC)c1O`: -4.41%.
Take `Cc1ccc(-n2cnc3scc(-c4cccs4)c3c2=O)cc1`: the inhibition was 9.75%.
Under `O=c1cc(-c2ccccc2)oc2ccccc12` stands -7.12%.
Under `O=c1cc(/C=C/c2ccccc2)oc2c1ccc1ccccc12` stands -0.73%; under `CN1CCCN(C(=O)c2cc(-c3ccc(Cl)c(Cl)c3Cl)nc3ccccc23)CC1`, 5.52%; under `CCOCCCNC(=O)C(NC(=O)Cc1cccs1)c1ccc(OC)cc1` (stereo not drawn), 3.59%.
For the compound `CCOC(=O)c1sc(C)c2c(=O)n(CC)nnc12`, the inhibition was -7.87%.
With `CCOC(=O)c1sc(C)c2c(=O)n(CCc3ccccc3)nnc12`, the inhibition is -10.6%.
In the case of `COC(=O)C1=C(C)N(CCCC(=O)O)C(=O)NC1c1ccc(Br)cc1` (stereo not drawn), the inhibition is 2.77%.
Take `COCCn1cc(C(=S)N2CCCCC2)c2ccccc21`: the inhibition was 5.15%.
For `CCOc1ccc(NS(=O)(=O)c2ccc(C(=O)NCCN3CCOCC3)cc2)cc1`, the inhibition was -3.65%.
Regarding `CCNC(=S)N/N=C/c1ccc(-c2ccccc2)o1`, the inhibition is -5.23%.
Next, `NC(=S)N/N=C/c1ccc(-c2cc(Cl)cc(Cl)c2)o1`: -4.69%.
Under `CC(=O)N1CCN(C(=O)C(Cc2ccccc2)NC(=O)c2ccccc2)CC1` (stereo not drawn) stands -1.96%; under `COc1cc(CSC)nc(-c2ccccc2)n1`, -6.71%.
Next, `CC1(O)CC(c2ccc(Cl)cc2)=NN1C(=O)c1ccc(Cl)cc1` (stereo not drawn): 47.7%.
With `CC(=O)N1N=C(c2ccc(Cl)cc2)CC1c1ccc([N+](=O)[O-])cc1` (stereo not drawn), the inhibition was -2.62%.
As to `CC(=O)Nc1ccc(NC(=O)CCn2c(=S)oc3ccccc32)cc1`, the inhibition was 0.4%.
Under `Cc1cccc(C)c1NC(=S)N(Cc1ccccc1)Cc1cccnc1` stands -3.48%; under `O=C(O)[C@@H]1[C@@H]2C[C@@H]2CN1c1ncccc1[N+](=O)[O-]`, -3.12%; under `CN1C(=O)N(C)c2cccc3cccc1c23`, 7.44%.
Next, `CN1C(=O)N(C)c2ccc(Br)c3cccc1c23`: -5.58%.
Take `O=C(c1cc2c(=O)n3ccccc3nc2s1)N1CCN(c2cccc(Cl)c2)CC1`: the inhibition was 5.56%.
Next, `CC(=O)c1nn(-c2ccccc2)cc1C(=O)c1ccc(C)cc1`: 2.07%; `COc1ccc2oc(-c3ccc(C)c(NC(=O)CSc4ccc(Cl)cc4)c3)nc2c1`: -3.67%; `Cc1ccc(/C=C2\SC(=S)N(CCC(=O)NNC(=O)c3ccc(O)cc3)C2=O)cc1`: 3.42%.
Next, `Cc1cccc(C2=N/C(=C\c3cccnc3)C(=O)O2)c1`: -3.98%.
Under `Cc1ccccc1C1=N/C(=C/c2cccs2)C(=O)O1` stands 61%; under `CCOC(=O)N=Nc1c(O)n(CC(=O)OC)c2ccccc12`, -0.16%.
Regarding `CCCSc1nc2c(cnn2-c2ccc(Cl)cc2)c(=O)[nH]1`, the inhibition is 6.95%.
Next, `O=C(NNC(=O)c1cc(S(=O)(=O)N2CCOCC2)c(Cl)cc1Cl)c1ccccc1F`: 0.47%.
Under `Cc1nn(Cc2ccccc2)c(C)c1C(=O)OCC(=O)Nc1cc(S(C)(=O)=O)ccc1Cl` stands 6.17%; under `O=C(Nc1ccccc1Cl)N1CCN(c2ccc3nnc(-c4ccc(F)cc4)n3n2)CC1`, 22.4%; under `O=C(Nc1ccc(F)cc1)N1CCN(c2ccc3nnc(-c4ccc(F)cc4)n3n2)CC1`, -4.53%.
Under `CC1=C(C(=O)NC(C)c2ccccc2)C2(CCC(C)CC2)OC1=O` (stereo not drawn) stands -6.81%; under `Cc1cc(/C=C(\C#N)C(=O)NCc2ccccc2)cc(C)c1O`, -9.9%; under `CCOc1cc(CNCc2ccc3c(c2)OCO3)ccc1OC`, -2.37%.
As for `COc1ccc(CCNC(=O)CSc2ncc(C(=O)Nc3ccccc3)c(=O)n2C)cc1`, the inhibition was -4.13%.
`COc1cccc(NC(=S)N(CCCN2CCCC2)Cc2cccn2Cc2ccc(Cl)cc2)c1`: the inhibition was 6.09%.
Take `Cc1cccc(NC(=S)N(CCCN2CCCC2)Cc2cccn2Cc2ccc(Cl)cc2)c1`: the inhibition is 42.3%.
Next, `CN(C)N1C(=O)/C(=C/c2ccco2)SC1=Nc1ccccc1`: -2.31%; `ClC1(CNc2ccccc2)CCN(Cc2ccccc2)CC1`: -3.08%.
With `OC1(c2ccccc2)CCN(Cc2ccccc2)CC1`, the inhibition was -0.23%.
For `CCOC(=O)N1CCC2(CC1)C(C#N)=C(N)OC1=C2C(=O)CC(C)C1` (stereo not drawn), the inhibition was -8.64%.
On to `COc1ccc(NC(=O)CSc2nc3ccccc3c(=O)[nH]2)cc1S(N)(=O)=O`, for which the inhibition was -3.14%.
In the case of `CC(=O)Nc1ccc(-c2csc(N/N=C\c3ccncc3)n2)cc1`, the inhibition was 6.44%.
In the case of `C(=N\Nc1nc(-c2ccccc2)cs1)/c1cccs1`, the inhibition was 28.8%.
Turning to `CC(CNC(=O)CN1C(=O)NC2(CCCCC2)C1=O)c1ccccc1` (stereo not drawn), the inhibition is -3.97%.
Take `COC(=O)c1nnn(CC(=O)NC(=O)Nc2ccccc2)c1C(=O)OC`: the inhibition is -6.63%.
Under `O=C1c2ccccc2C(=O)c2c1oc(C(F)(F)F)c2C(=O)c1ccccc1` stands 9.23%; under `COc1ccc(C(=O)Nc2ccc3c(c2)C(=O)c2ccccc2C3=O)cc1OC`, 4.14%.
Under `CC(C)(C)c1ccc(C(=O)NCC(=O)OCC(=O)N2CCN(S(=O)(=O)c3ccc(Cl)cc3)CC2)cc1` stands 8.58%.
As to `CC(=O)Nc1ccc(S(=O)(=O)NCc2ccc(C(=O)NCCCN3CCC(C)CC3)cc2)cc1`, the inhibition was 2.04%.
On to `Cc1ccc(S(=O)(=O)NCc2ccc(C(=O)NCCCN3CCN(C)CC3)cc2)cc1`, for which the inhibition was -4.79%.
Take `N/C(=N\OC(=O)c1cnn(-c2ccccc2)c1C(F)(F)F)c1cc(C(F)(F)F)cc(C(F)(F)F)c1`: the inhibition was 9.61%.
Regarding `COc1cc(C2/C(=C(\O)c3ccc4c(c3)OCCO4)C(=O)C(=O)N2Cc2ccco2)ccc1O` (stereo not drawn), the inhibition is -4.18%.
As to `O=C(OCc1nc2ccccc2s1)c1ccco1`, the inhibition was 53.7%.
Next, `CSCc1ccc(C(=O)OCc2nc3ccccc3s2)o1`: 65.8%; `CC(=O)C1=C(O)C(=O)N(c2ccc(Br)cc2)C1c1cccc([N+](=O)[O-])c1` (stereo not drawn): -1.11%.
Under `O=C(CS(=O)CC(=O)Nc1cnc2ccccc2c1)Nc1ccc(Cl)cc1` (stereo not drawn) stands 47%; under `CCOc1ccc(NC(=S)NC23CC4CC(CC(C4)C2)C3)cc1`, -20.5%; under `CSc1nsc(SC)c1C(=O)OCC(F)(F)F`, -1.41%.
Next, `CCN1CCN(CC2COc3ccccc3O2)CC1` (stereo not drawn): -2.32%; `CCN(CC)C(=O)CN1CCC(c2nc3cc(C)c(C)cc3[nH]2)CC1`: -1.85%; `CCC(C)N1C(=O)CCC1C(=O)NCCc1ccc(Cl)cc1` (stereo not drawn): 5.11%.
`CCCCOc1ccc(CC2CCC(=O)NC2=O)cc1` (stereo not drawn): the inhibition was 12.4%.
Under `CCOc1ccc(C(C)(C)C)cc1S(=O)(=O)n1nc(C)cc1C` stands -3.62%; under `COc1cc(C(=S)N2CCOCC2)ccc1OC(=O)/C=C/c1ccco1`, 5.25%.
Next, `O=C(/C=C/c1ccccc1)Oc1ccc(C(=S)N2CCOCC2)cc1`: 13.4%; `CN(C(=O)c1cccc(NC(=O)c2ccccc2)c1)C1CCCCC1`: -5.84%; `CN(C)S(=O)(=O)c1ccc(Nc2ccc(-c3ccc4c(c3)OCCO4)nn2)cc1`: 2.53%.
As for `CCOc1ccc(-c2nn3c(-c4ccc(F)cc4)nnc3s2)cc1`, the inhibition is 0.65%.
Turning to `COc1ccc(-c2nn3c(-c4ccccc4)nnc3s2)cc1`, the inhibition was 36.9%.
For the compound `COc1ccccc1OCC(=O)N/N=C1/C=C(C)CC1`, the inhibition is 8.93%.
Under `O=C(c1ccc(CNc2c(N3CCCC3)c(=O)c2=O)cc1)N1CCN(C2CCCCC2)CC1` stands 38.8%; under `Cc1ccc(CNC(=O)c2ccc(CNc3c(N4CCCC4)c(=O)c3=O)cc2)cc1`, -5.18%; under `COc1cc(NC(=O)c2ccc(CNc3c(N4CCOCC4)c(=O)c3=O)cc2)cc(OC)c1`, -10.6%.
Consider `COc1ccc(CNC(=O)C2CCC(CNc3c(N4CCOCC4)c(=O)c3=O)CC2)cc1` (stereo not drawn), for which the inhibition is -8.95%.
Under `CC(C)C[C@H]1CNC(=O)C(=O)N1C[C@H](C)NC(=O)Cc1ccccc1` stands -3.35%; under `N#Cc1cccc(C(=O)N(CCc2ccccc2)Cc2cccs2)c1`, 2.88%.
Next, `Cc1cc(NC(=O)CN(C)CC(=O)Nc2ccc(F)c(F)c2F)no1`: -14.5%; `N#Cc1c(-c2ccc(Br)cc2)nc2n(c1=O)CCCS2`: -5.36%; `O=c1nc2n(c3ccc(Br)cc13)CCS2`: 14%.
Next, `CC(C)n1nnnc1-c1ccc(Cl)cc1`: -5.7%.
On to `N#Cc1ccc(C23OCCN2CCn2c3c3ccccc3[n+]2[O-])cc1` (stereo not drawn), for which the inhibition was 21.6%.
Next, `Cc1ccc(C23OCCN2CCn2nc4ccccc4c23)cc1` (stereo not drawn): -9.54%.
Next, `O=C(Nc1sc2c(c1C(=O)NC1CC1)CCCCCC2)c1ccco1`: -5.06%; `c1cncc(C2CC(c3cccs3)n3ncnc3N2)c1` (stereo not drawn): -8.25%; `Cc1ccc2nc(/C(C#N)=C/c3ccc(O)c(O)c3)[nH]c2c1`: 0.8%.
On to `Cc1ccc2nc(/C(C#N)=C/c3ccccc3C(=O)O)[nH]c2c1`, for which the inhibition is -0.89%.
Turning to `CCc1ccccc1NC(=O)CNC(=O)c1n[nH]c(=O)c2ccccc12`, the inhibition was -6.75%.
